Assay results as given in PMC6792352, “Limited Chemical Structural Diversity Found to Modulate Thyroid Hormone Receptor in the Tox21 Chemical Library” (Environmental Health Perspectives, 2019).
Structures can show the parent of a compound that is named as a salt.

These compounds were tested on thyroid hormone receptor (endogenous TRα and TRβ). Conditions: read-out: Average AC50 (uM) GH3-TRE-Antag, antagonist mode, 1 nM T3, no GH3 cytotoxicity hit.
Design: species or system GH3-TRE-Luc (rat pituitary); GH3-TRE-Luc luciferase reporter, antagonist mode against 1 nM T3, loss of signal, qHTS
Compound `O=C1/C(=C/c2cccs2)CCC/C1=C\c1cccs1` [Tenylidone] has an AC50 of 46.5 µM.
With `CC(C)C(C(=O)OC(C#N)c1cccc(Oc2ccccc2)c1)c1ccc(OC(F)F)cc1` (stereo not shown) [Flucythrinate] the AC50 was 32.5 µM.
`CC/C=C\C/C=C\C/C=C\CCCCCCCC(=O)O` [Linolenic acid] was tested, and the AC50 was greater than 50 µM.
Work on `CCN(CC)C(=O)C(C)Oc1cccc2ccccc12` (stereo not shown) [Napropamide] yielded an AC50 of 74.1 µM.
Compound `O=c1[nH]c(=O)n([C@H]2C[C@H](O)[C@@H](CO)O2)cc1F` [Floxuridine] has an AC50 of 4.49 µM.
With `c1ccc2c(c1)Cc1ccccc1-2` [Fluorene] the AC50 was 55.8 µM.
Work on `CCCCN(CCCC)C(=O)N(CCCC)CCCC` [1,1,3,3-Tetrabutylurea] yielded an AC50 of 22.2 µM.
For `CCCCNc1c(C(=O)OCC)c(C)nc2c1cnn2CC` [Tracazolate hydrochloride], the AC50 was 42.6 µM.
In the case of `C1COC(NC(C2CC2)C2CC2)=N1` [Rilmenidine], the AC50 is reported as 29.6 µM.
`c1ccc(C2(c3ccccc3)CC2C2=NCCN2)cc1` (stereo not shown) [Cifenline succinate] gave an AC50 of 35.8 µM.
`CC(C)c1c(CN(C)C(C)Cc2ccccc2)n(C)n(-c2ccccc2)c1=O` (stereo not shown) [Famprofazone] gave an AC50 of 13.1 µM.
With `Cc1ccc2oc(CN(Cc3ccccc3)C(=O)Nc3c(F)cc(F)cc3F)c(-c3ccc(Cl)cc3)c2c1` [FR145237] the AC50 was 4.47 µM.
`CC1(C)S[C@@H]2[C@H](NC(=O)[C@H](N)c3ccccc3)C(=O)N2[C@H]1C(=O)OC1OC(=O)c2ccccc21` (stereo partly shown) [Talampicillin hydrochloride] was tested, and the AC50 was greater than 20 µM.
`Nc1ccc2cc3ccccc3cc2c1` [2-Aminoanthracene] gave an AC50 of 3.18 µM.
`CC1(CO)CN(c2ccccc2)NC1=O` (stereo not shown) [4-(Hydroxymethyl)-4-methyl-1-phenylpyrazolidin-3-one] gave an AC50 of 82.6 µM.
In the case of `O=C(CCCN1CCC(O)(c2ccc(Br)cc2)CC1)c1ccc(F)cc1` [Bromperidol], the AC50 is reported as 12.9 µM.
`C=CCOC(Cn1ccnc1)c1ccc(Cl)cc1Cl` (stereo not shown) [Imazalil sulfate] was tested, and the AC50 was 28.4 µM.
For `Nc1c(Br)cc(Br)cc1CN[C@H]1CC[C@H](O)CC1` [Ambroxolhydrochloride], the AC50 was 24.9 µM.
`NC(=O)Nc1ccc(Cl)c(Cl)c1` [3,4-Dichlorophenylurea] gave an AC50 of 52.4 µM.
With `c1ccc(CN(Cc2ccccc2)Cc2ccccc2)cc1` [Tribenzylamine] the AC50 was 90.8 µM.
`C/C=C\C/C=C/CCCCCCCCOC(C)=O` [(9E,12Z)-9,12-Tetradecadien-1-ol acetate] showed an AC50 of 68.2 µM.
`CCOC(=O)n1ccn(C)c1=S` [Carbimazole] showed an AC50 greater than 20 µM.
Compound `N=C(N)NC(=N)NCCc1ccccc1` [Phenformin hydrochloride] has an AC50 greater than 20 µM.
For `CCCc1c(OCCCOc2ccc(OCC(=O)O)cc2)ccc(C(C)=O)c1O` [4-[3-(4-Acetyl-3-hydroxy-2-propylphenoxy)propoxy]phenoxy-acetic acid], the AC50 was 85.9 µM.
`CCN(CC)CCNC(C(=O)OCCC(C)C)c1ccccc1` (stereo not shown) [Camylofin] gave an AC50 greater than 50 µM.
`C=CC(C)(O)CC/C=C(\C)CCC=C(C)C` (stereo not drawn) [trans-Nerolidol] was tested, and the AC50 was 9.85 µM.
For `COc1cccc(C(=O)NN(C(=O)c2cc(C)cc(C)c2)C(C)(C)C)c1C` [Methoxyfenozide], the AC50 was 55.4 µM.
Compound `Oc1ccc(Cc2ccccc2O)cc1` [2-(4-Hydroxybenzyl)phenol] has an AC50 of 63.8 µM.
With `O=[N+]([O-])c1cc[n+]([O-])cc1` [4-Nitropyridine-1-oxide] the AC50 was 80.5 µM.
`O=C(CCCN1CCC(C(=O)c2ccc(F)cc2)CC1)c1ccc(F)cc1` [Lenperone] was tested, and the AC50 was 44.5 µM.
Compound `O=C(/C=C/C=C/c1ccc2c(c1)OCO2)N1CCCCC1` [Piperine] has an AC50 of 73.5 µM.
With `COC(=O)[C@H](c1ccccc1Cl)N1CCc2sccc2C1` [Clopidogrel hydrogen sulfate] the AC50 was 45.8 µM.
`CC(=O)OCC(=O)[C@H]1CC[C@H]2[C@@H]3CCC4=CC(=O)CC[C@]4(C)[C@H]3CC[C@]12C` [Deoxycorticosterone acetate] gave an AC50 of 25.2 µM.
Work on `Cc1ccc2nc(N)[nH]c(=O)c2c1Sc1ccncc1` [Nolatrexed dihydrochloride] yielded an AC50 of 4.76 µM.
Compound `CCCC(=O)c1cc(O)c(O)cc1O` [2',4',5'-Trihydroxybutyrophenone] has an AC50 of 52.7 µM.
Compound `CCOC(=O)NC(=S)Nc1ccccc1NC(=S)NC(=O)OCC` [Thiophanate] has an AC50 of 47.1 µM.

Same assay, conditions: read-out: Average AC50 (uM) GH3-TRE-Antag, antagonist mode, 1 nM T3, no GH3 cytotoxicity hit, Average AC50 (uM) GH3-TRE-Antag, 24 h
Compound `CC(C)c1c(C(=O)Nc2ccccc2)c(-c2ccccc2)c(-c2ccc(F)cc2)n1CC[C@@H](O)C[C@@H](O)CC(=O)O` [Atorvastatin] has an AC50 of 0.321 µM.
`Nc1ccc2cc3ccc(N)cc3nc2c1` [Proflavin hemisulfate] was tested, and the AC50 was 4.93 µM.
For `CCCCCCn1cc[n+](C)c1` [1-Hexyl-3-methylimidazolium bromide], the AC50 was 47.7 µM.
`CCCCCCn1cc[n+](C)c1` [1-Hexyl-3-methylimidazolium tetrafluoroborate] gave an AC50 of 56.1 µM.
